The full data set covers some 7,900 targets. This sample favours those with a hit. About 0.6% of all pairs of compound and target were hits.
Tests used:
Assay in all cases: log2 fold change, soluble protein after heating vs DMSO (PISA); higher = thermal stabilisation; K562 cells, 10 uM, 30 min; active = over 0.2 and 3.5 SD of the protein, either way, in both replicates (recomputed)
IRAK-1-4 Inhibitor I = compound: C1COCCN1CCN2C3=CC=CC=C3N=C2NC(=O)C4=CC(=CC=C4)[N+](=O)[O-] [IRAK-1-4 Inhibitor I]
In short: (§1)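 Aliquots of K562 cells (2×10^6 cells/mL) treated with 10 μM compound for 30 min were heated for 3 min over 48°C-58°C. After pooling and extraction in PBS with 0.5% NP-40 at 4°C, soluble protein from a 21,000xg, 90 min spin was quantified by TMTpro 16plex LC-MS/MS with channel sums equalised. Thermal stability is expressed against control samples, from duplicates, as a log2 fold change.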

ibrutinib = compound: C=CC(=O)N1CCC[C@@H](n2nc(-c3ccc(Oc4ccccc4)cc3)c3c(N)ncnc32)C1 [ibrutinib]
In short: as §1

[1] = compound: CC(=O)c1cnc2ccc(-c3cc(Cl)c(O)c(Cl)c3)nc2c1N[C@H]1CC[C@H](CN(C)C)CC1
In short: as §1

ralimetinib = compound: CC(C)(C)Cn1c(N)nc2ccc(-c3[nH]c(C(C)(C)C)nc3-c3ccc(F)cc3)nc21 [ralimetinib]
In short: as §1

[2] = compound: CC(C)(O)CC(=O)NCCn1ccc2ncnc(Nc3ccc(Oc4cccc(C(F)(F)F)c4)c(Cl)c3)c21
In short: as §1

[3] = compound: CC(C)C1=C2N=C(C=C(N2N=C1)NCC3=CC=CC=C3)NCCCCCCN
In short: as §1

[4] = compound: CC(C)C[C@@H](C=O)NC(=O)[C@H](CC(C)C)NC(=O)[C@H](CC(C)C)NC(=O)OCc1ccccc1
In short: as §1

pinometostat = compound: CC(C)N(C[C@H]1O[C@@H](n2cnc3c(N)ncnc32)[C@H](O)[C@@H]1O)[C@H]1C[C@@H](CCc2nc3cc(C(C)(C)C)ccc3[nH]2)C1 [pinometostat]
In short: as §1

[5] = compound: CC1=C(C(CC(=O)N1)C2=CC=C(C=C2)C(F)(F)F)C(=O)NC3=C(C=C4C(=C3)C=NN4)F
In short: as §1

[6] = compound: CC1=C(C2=C(C=C1)C(=O)C3=CC=CC=C3N2CCCN)C
In short: as §1

[7] = compound: CC1=C(C=C(C=C1)NC(=O)C2=CC(=CC=C2)C(C)(C)C#N)NC3=CC4=C(C=C3)N=CN(C4=O)C
In short: as §1

[8] = compound: CC1=C(C=C(C=C1)NC(=O)C2=CC(=CC=C2)N(C)C)NC(=O)C3=CC=C(C=C3)O
In short: as §1

[9] = compound: CC1=CC=C(C=C1)SC2=C3C=C(SC3=CN=C2)C(=O)N
In short: as §1

[10] = compound: CC1=NC(=CC=C1)C2=C(N=C(N2)C(C)(C)C)C3=CC4=NC=CN=C4C=C3
In short: as §1

Nexturastat A = compound: CCCCN(Cc1ccc(C(=O)NO)cc1)C(=O)Nc1ccccc1 [Nexturastat A]
In short: as §1

vemurafenib = compound: CCCS(=O)(=O)Nc1ccc(F)c(C(=O)c2c[nH]c3ncc(-c4ccc(Cl)cc4)cc23)c1F [vemurafenib]
In short: as §1

[11] = compound: CCCS(=O)(=O)Nc1ccc(F)c(C(=O)c2c[nH]c3ncc(Cl)cc23)c1F
In short: as §1

[12] = compound: CCCc1cc(C)[nH]c(=O)c1CNC(=O)c1cc(-c2ccnc(N3CCN(C)CC3)c2)cc2c1cnn2C(C)C
In short: as §1

givinostat = compound: CCN(CC)Cc1ccc2cc(COC(=O)Nc3ccc(C(=O)NO)cc3)ccc2c1 [givinostat]
In short: as §1

barasertib = compound: CCN(CCCOc1ccc2c(Nc3cc(CC(=O)Nc4cccc(F)c4)[nH]n3)ncnc2c1)CCOP(=O)(O)O [barasertib]
In short: as §1

Measured: log2 fold change

TRAPPC2L (UniProt Q9UL33)
UniProt Q9UL33, sequence (Q9UL33 whole entry, looked up): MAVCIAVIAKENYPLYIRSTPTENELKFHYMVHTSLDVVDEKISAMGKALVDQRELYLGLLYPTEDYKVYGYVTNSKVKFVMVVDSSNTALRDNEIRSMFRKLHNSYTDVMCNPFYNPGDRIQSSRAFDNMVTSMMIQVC
inactive: IRAK-1-4 Inhibitor I -0.013 | ibrutinib 0.003 | [1] -0.004 | ralimetinib -0.125 | [2] -0.11 | [3] -0.083 | [4] 0.24 | pinometostat 0.001 | [5] 0.062 | [6] 0.014 | [7] 0 | [8] -0.135 | [9] 0.133 | [10] 0.045 | Nexturastat A 0.003 | vemurafenib 0.076 | [11] 0.11 | [12] 0.055 | givinostat -0.123 | barasertib 0.05

UBE2S (UniProt Q16763)
inactive: IRAK-1-4 Inhibitor I -0.065 | ibrutinib -0.035 | [1] -0.037 | ralimetinib 0.03 | [2] -0.034 | [3] 0.018 | [4] 0.125 | pinometostat -0.05 | [5] -0.004 | [6] -0.055 | [7] 0.024 | [8] -0.015 | [9] 0.004 | [10] 0.009 | Nexturastat A 0.057 | vemurafenib 0.013 | [11] 0.049 | [12] -0.007 | givinostat 0.044 | barasertib 0.03

TRMT2A (UniProt Q8IZ69)
inactive: IRAK-1-4 Inhibitor I -0.028 | ibrutinib 0.005 | [1] -0.098 | ralimetinib 0.039 | [2] 0.013 | [3] -0.146 | [4] 0.034 | pinometostat 0.085 | [5] 0.018 | [6] -0.142 | [7] 0.083 | [8] -0.02 | [9] -0.009 | [10] 0.005 | Nexturastat A 0.013 | vemurafenib 0.022 | [11] -0.032 | [12] 0.085 | givinostat -0.123 | barasertib -0.003

WDR4 (UniProt P57081)
active: [11] 0.26
inactive: IRAK-1-4 Inhibitor I 0.024 | ibrutinib -0.052 | [1] 0.022 | ralimetinib -0.033 | [2] -0.003 | [3] -0.005 | [4] -0.072 | pinometostat -0.017 | [5] 0.019 | [6] 0.028 | [7] -0.112 | [8] -0.055 | [9] 0.173 | [10] 0.104 | Nexturastat A 0.048 | vemurafenib -0.004 | [12] -0.013 | givinostat -0.026 | barasertib -0.023

WDR43 (UniProt Q15061)
UniProt Q15061, sequence (Q15061 whole entry, looked up): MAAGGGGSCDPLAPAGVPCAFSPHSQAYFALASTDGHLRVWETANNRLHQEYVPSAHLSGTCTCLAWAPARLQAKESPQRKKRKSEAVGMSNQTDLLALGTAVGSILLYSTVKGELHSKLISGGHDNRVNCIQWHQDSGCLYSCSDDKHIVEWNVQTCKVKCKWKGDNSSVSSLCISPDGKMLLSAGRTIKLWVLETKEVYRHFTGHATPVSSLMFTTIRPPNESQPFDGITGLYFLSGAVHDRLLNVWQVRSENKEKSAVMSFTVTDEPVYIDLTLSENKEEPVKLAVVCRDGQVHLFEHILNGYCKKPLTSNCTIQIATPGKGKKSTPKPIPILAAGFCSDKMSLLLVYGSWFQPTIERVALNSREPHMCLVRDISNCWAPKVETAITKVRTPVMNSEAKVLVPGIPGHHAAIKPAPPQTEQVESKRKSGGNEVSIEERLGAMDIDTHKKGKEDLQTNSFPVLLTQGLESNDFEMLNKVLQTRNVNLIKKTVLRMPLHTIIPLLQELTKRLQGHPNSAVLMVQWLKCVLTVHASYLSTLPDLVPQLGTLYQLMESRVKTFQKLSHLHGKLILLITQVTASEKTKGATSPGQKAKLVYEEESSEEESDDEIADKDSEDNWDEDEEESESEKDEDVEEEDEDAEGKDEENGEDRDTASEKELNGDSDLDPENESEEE
inactive: IRAK-1-4 Inhibitor I 0.023 | ibrutinib 0.019 | [1] 0.012 | ralimetinib -0.088 | [2] -0.003 | [3] 0.199 | [4] -0.039 | pinometostat -0.035 | [5] 0.009 | [7] -0.015 | [8] 0.018 | [9] 0.009 | [10] -0.001 | Nexturastat A -0.097 | vemurafenib -0.027 | [11] 0.012 | [12] -0.061 | givinostat -0.007 | barasertib -0.033
active: [6] 0.222

VARS2, A0A0G2JL52
inactive: IRAK-1-4 Inhibitor I 0.012 | ibrutinib 0.014 | [1] -0.03 | ralimetinib 0.064 | [2] -0.074 | [3] -0.177 | [4] 0.025 | pinometostat -0.014 | [5] 0.003 | [6] 0.082 | [7] -0.003 | [8] 0.005 | [9] -0.025 | [10] 0.012 | Nexturastat A 0.005 | vemurafenib 0.03 | [11] 0.047 | [12] -0.018 | givinostat -0.015 | barasertib 0.052

TRABD (UniProt Q9H4I3)
UniProt Q9H4I3, sequence (Q9H4I3 whole entry, looked up): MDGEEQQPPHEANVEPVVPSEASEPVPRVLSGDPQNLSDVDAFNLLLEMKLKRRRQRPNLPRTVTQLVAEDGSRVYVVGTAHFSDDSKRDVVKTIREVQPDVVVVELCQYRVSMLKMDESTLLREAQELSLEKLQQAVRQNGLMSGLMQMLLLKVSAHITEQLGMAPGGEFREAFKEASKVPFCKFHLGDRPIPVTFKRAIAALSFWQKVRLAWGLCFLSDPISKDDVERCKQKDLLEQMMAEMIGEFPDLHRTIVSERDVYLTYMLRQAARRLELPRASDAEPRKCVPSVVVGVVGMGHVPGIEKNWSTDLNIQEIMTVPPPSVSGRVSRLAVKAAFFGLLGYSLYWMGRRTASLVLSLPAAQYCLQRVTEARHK
active: [3] 0.416
inactive: IRAK-1-4 Inhibitor I -0.046 | ibrutinib 0.007 | [1] -0.032 | ralimetinib 0.073 | [2] 0.277 | [4] 0.045 | pinometostat 0.018 | [5] -0.005 | [6] -0.005 | [7] 0.014 | [8] -0.017 | [9] -0.005 | [10] -0.133 | Nexturastat A -0.03 | vemurafenib 0.125 | [11] -0.06 | [12] 0.147 | givinostat -0.041 | barasertib 0.031

UBE2Q1 (UniProt Q7Z7E8)
UniProt Q7Z7E8, sequence (Q7Z7E8 whole entry, looked up): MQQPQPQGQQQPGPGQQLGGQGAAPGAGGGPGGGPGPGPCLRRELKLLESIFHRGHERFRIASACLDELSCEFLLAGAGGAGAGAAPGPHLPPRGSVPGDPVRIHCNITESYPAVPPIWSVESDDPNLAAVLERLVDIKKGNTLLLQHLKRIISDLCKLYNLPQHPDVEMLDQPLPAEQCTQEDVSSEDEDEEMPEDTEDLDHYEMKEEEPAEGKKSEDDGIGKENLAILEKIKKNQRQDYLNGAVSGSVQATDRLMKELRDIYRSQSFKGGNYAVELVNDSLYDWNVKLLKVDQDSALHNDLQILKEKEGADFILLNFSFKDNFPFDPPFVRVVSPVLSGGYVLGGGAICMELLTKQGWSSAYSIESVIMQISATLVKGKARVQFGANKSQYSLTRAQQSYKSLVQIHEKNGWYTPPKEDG
inactive: IRAK-1-4 Inhibitor I 0.024 | ibrutinib -0.012 | [1] 0.029 | ralimetinib -0.015 | [2] -0.062 | [3] -0.192 | [4] -0.11 | pinometostat 0.005 | [5] -0.01 | [6] -0.006 | [7] 0.093 | [8] -0.041 | [9] -0.003 | [10] -0.037 | Nexturastat A 0.008 | vemurafenib 0.011 | [11] 0.114 | [12] -0.031 | givinostat 0.022 | barasertib 0.068

TMEM177 (UniProt Q53S58)
UniProt Q53S58, sequence (Q53S58 whole entry, looked up): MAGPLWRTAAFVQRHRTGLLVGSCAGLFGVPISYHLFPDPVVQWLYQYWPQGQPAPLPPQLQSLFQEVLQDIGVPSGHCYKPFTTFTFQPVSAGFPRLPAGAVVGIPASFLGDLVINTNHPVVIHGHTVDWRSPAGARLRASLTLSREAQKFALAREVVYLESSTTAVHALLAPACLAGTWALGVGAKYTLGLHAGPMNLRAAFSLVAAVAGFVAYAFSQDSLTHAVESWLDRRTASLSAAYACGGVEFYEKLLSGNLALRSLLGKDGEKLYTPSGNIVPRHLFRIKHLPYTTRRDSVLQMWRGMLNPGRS
inactive: IRAK-1-4 Inhibitor I 0.06 | ibrutinib 0.079 | [1] 0.007 | ralimetinib -0.068 | [2] -0.023 | [3] -0.131 | [4] 0.045 | pinometostat -0.02 | [5] -0.007 | [6] 0.028 | [7] 0.043 | [8] 0.045 | [9] -0.008 | [10] 0.048 | Nexturastat A -0.092 | vemurafenib 0.05 | [11] 0.05 | [12] -0.038 | givinostat 0.005 | barasertib -0.019

TMTC3 (UniProt Q6ZXV5)
UniProt Q6ZXV5, sequence (Q6ZXV5 whole entry, looked up): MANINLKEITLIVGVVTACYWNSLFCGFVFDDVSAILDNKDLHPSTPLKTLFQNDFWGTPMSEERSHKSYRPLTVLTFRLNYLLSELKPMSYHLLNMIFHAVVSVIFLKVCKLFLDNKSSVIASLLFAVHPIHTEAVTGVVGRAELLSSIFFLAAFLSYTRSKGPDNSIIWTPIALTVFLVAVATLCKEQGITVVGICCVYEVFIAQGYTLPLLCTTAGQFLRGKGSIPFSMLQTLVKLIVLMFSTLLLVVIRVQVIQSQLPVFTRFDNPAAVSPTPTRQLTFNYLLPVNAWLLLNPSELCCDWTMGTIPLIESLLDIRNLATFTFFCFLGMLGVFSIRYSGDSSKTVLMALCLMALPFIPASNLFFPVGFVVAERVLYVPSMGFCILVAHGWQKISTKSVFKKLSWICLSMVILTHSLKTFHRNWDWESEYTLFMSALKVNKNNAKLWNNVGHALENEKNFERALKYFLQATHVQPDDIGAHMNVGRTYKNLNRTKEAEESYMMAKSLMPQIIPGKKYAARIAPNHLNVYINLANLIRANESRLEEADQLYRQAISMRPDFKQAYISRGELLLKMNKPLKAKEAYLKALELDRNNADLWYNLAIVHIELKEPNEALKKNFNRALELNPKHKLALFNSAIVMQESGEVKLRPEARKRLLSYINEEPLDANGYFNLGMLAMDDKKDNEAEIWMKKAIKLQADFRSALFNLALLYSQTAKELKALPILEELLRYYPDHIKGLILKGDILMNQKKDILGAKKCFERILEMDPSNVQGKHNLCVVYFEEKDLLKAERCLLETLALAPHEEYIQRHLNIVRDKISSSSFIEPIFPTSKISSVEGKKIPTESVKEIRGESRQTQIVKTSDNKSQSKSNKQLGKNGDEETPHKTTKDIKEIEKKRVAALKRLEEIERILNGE
inactive: IRAK-1-4 Inhibitor I 0.007 | ibrutinib -0.033 | [1] -0.007 | ralimetinib 0 | [2] 0.022 | [3] -0.218 | [4] 0.028 | pinometostat -0.019 | [5] -0.008 | [6] 0.018 | [7] -0.05 | [8] -0.009 | [9] 0.019 | [10] 0.007 | Nexturastat A 0.067 | vemurafenib -0.052 | [11] 0.013 | [12] -0.013 | givinostat -0.032 | barasertib 0.032

WASH2P (UniProt Q6VEQ5)
UniProt Q6VEQ5, sequence (Q6VEQ5 whole entry, looked up): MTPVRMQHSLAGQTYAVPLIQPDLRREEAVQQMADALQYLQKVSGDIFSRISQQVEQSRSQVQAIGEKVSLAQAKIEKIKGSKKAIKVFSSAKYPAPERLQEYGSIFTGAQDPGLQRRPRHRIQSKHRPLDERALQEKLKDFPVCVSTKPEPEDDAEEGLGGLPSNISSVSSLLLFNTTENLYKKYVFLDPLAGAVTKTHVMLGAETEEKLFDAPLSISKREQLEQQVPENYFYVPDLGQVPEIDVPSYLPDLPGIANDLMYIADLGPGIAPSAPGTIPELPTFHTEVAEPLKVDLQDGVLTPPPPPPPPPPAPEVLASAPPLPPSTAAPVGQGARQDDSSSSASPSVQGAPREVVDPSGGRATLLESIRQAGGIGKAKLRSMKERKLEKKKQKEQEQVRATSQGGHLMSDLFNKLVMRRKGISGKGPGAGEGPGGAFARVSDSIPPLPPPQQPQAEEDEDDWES
inactive: IRAK-1-4 Inhibitor I 0.001 | ibrutinib -0.049 | [1] 0.052 | ralimetinib 0.022 | [2] 0.048 | [4] 0.025 | pinometostat -0.016 | [5] -0.022 | [6] 0.026 | [7] -0.001 | [8] -0.034 | [9] 0.019 | [10] 0 | Nexturastat A 0.139 | vemurafenib 0.03 | [11] -0.01 | [12] 0.026 | givinostat -0.007 | barasertib 0.043
active: [3] -0.234

XPO5 (UniProt Q9HAV4)
active: [6] -0.204
inactive: IRAK-1-4 Inhibitor I -0.004 | ibrutinib -0.027 | [1] 0.032 | ralimetinib 0.001 | [2] -0.141 | [3] -0.21 | [4] -0.021 | pinometostat -0.01 | [5] 0 | [7] 0.031 | [8] -0.039 | [9] 0.054 | [10] 0.031 | Nexturastat A -0.053 | vemurafenib 0.013 | [11] 0.056 | [12] 0.014 | givinostat -0.029 | barasertib 0.029

TMEM161B (UniProt Q8NDZ6)
UniProt Q8NDZ6, sequence (Q8NDZ6 whole entry, looked up): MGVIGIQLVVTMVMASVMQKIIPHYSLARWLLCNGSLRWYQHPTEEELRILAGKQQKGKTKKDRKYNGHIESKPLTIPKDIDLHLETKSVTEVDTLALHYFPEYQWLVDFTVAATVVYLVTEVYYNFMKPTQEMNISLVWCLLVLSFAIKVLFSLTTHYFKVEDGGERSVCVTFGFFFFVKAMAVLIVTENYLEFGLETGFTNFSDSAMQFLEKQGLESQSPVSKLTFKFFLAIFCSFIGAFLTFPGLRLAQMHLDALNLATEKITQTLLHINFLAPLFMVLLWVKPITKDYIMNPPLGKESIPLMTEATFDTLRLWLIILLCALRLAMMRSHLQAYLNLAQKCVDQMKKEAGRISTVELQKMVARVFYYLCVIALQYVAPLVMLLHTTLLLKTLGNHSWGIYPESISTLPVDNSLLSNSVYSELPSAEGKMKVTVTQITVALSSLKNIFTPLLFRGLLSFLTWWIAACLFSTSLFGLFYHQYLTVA
inactive: IRAK-1-4 Inhibitor I 0.06 | ibrutinib -0.039 | [1] 0.008 | ralimetinib -0.097 | [3] -0.052 | [4] 0.015 | pinometostat -0.002 | [5] -0.031 | [6] 0.022 | [7] 0.003 | [8] -0.012 | [9] 0.026 | [10] 0.008 | Nexturastat A -0.063 | vemurafenib 0.079 | [11] 0.053 | [12] 0.012 | givinostat 0.032 | barasertib -0.037
active: [2] -0.227

UBC (UniProt P0CG48)
UniProt P0CG48, sequence (P0CG48 whole entry, looked up): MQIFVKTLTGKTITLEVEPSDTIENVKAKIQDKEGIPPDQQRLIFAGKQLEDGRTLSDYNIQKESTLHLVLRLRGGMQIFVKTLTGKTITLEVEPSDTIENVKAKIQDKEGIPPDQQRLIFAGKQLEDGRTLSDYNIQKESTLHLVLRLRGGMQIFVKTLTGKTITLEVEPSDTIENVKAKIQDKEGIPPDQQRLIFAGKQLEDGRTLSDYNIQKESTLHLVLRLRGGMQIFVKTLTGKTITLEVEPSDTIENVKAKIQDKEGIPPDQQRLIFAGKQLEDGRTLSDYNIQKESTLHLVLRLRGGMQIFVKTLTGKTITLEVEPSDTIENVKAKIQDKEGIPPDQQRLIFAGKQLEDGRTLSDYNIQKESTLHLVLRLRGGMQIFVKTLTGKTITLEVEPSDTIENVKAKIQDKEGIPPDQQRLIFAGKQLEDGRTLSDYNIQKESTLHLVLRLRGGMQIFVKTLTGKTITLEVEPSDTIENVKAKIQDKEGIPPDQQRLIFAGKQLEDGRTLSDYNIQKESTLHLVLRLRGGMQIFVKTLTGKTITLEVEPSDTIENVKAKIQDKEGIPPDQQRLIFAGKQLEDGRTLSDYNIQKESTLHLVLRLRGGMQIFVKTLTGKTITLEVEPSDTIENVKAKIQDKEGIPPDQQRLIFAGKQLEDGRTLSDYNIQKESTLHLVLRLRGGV
inactive: IRAK-1-4 Inhibitor I 0.022 | ibrutinib 0.027 | [1] 0.033 | ralimetinib -0.064 | [2] 0.008 | [3] 0.167 | pinometostat 0.042 | [5] -0.018 | [7] 0.007 | [8] -0.091 | [9] -0.001 | [10] -0.032 | Nexturastat A 0.151 | vemurafenib -0.016 | [11] -0.08 | [12] -0.017 | givinostat 0.028 | barasertib -0.018
active: [4] 0.296 | [6] 0.281

VRK2 (UniProt Q86Y07)
UniProt Q86Y07, sequence (Q86Y07 whole entry, looked up): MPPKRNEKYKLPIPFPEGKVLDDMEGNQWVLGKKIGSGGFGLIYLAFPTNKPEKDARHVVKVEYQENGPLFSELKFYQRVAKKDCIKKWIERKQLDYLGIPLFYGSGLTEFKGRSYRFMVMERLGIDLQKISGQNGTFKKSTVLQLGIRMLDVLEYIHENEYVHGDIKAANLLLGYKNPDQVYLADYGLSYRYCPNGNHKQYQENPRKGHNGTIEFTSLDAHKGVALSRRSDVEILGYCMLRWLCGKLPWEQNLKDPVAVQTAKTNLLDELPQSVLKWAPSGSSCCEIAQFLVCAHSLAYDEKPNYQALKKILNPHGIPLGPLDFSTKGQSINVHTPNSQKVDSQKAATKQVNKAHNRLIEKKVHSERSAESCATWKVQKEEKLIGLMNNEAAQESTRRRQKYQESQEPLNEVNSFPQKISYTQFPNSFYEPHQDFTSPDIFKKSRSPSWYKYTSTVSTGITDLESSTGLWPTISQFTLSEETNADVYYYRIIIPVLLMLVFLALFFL
active: [1] 0.32
inactive: IRAK-1-4 Inhibitor I 0.004 | ibrutinib 0.003 | ralimetinib 0.21 | [2] -0.088 | [3] 0.027 | [4] 0.074 | pinometostat 0.075 | [5] -0.03 | [6] 0.109 | [7] -0.072 | [8] -0.05 | [9] 0.01 | [10] 0.015 | Nexturastat A 0.04 | vemurafenib 0.006 | [11] 0.044 | [12] 0.025 | givinostat 0.03 | barasertib 0.01

— the supplement of paper PMC10849652
